Bioassay records (PubChem)
Sm TGR inh – blocks Schistosoma mansoni thioredoxin glutathione reductase; purified TGR, DTNB reduction, TNB absorbance 405 nm; Potency, µM (highest dose often 114 µM), without a hit: at the top dose activity change, negative = inhibition, actives largely listed as inhibitors; actives 3% (n = 360,000); AID 485364; further: nearly all actives have a fitted effect of over 60% in size
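TGR 20 nM + NADPH 100 uM (dispensed conc.), cpd preinc 15 min RT; start with NADPH (500 uM addition) then DTNB (15 mM addition). Kinetic TNB absorbance, 405 nm filter. Four-parameter Hill fit across titration.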
AmpC inh no detg – AmpC beta-lactamase inhibition without detergent. P00811. AmpC nitrocefin hydrolysis, absorbance 480 nm, 0.0001% Triton. Potency, µM (top dose mostly 57.1 µM), for the others: top-dose activity change, negative = inhibition, usual class: inhibitors. actives 0.52% (n = 330,000). AID 485341;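 further: plate controls were no compound for no effect and no enzyme for full effect; nearly all actives have a fitted effect of over 20% in size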
Target sequence (P00811 whole entry, looked up): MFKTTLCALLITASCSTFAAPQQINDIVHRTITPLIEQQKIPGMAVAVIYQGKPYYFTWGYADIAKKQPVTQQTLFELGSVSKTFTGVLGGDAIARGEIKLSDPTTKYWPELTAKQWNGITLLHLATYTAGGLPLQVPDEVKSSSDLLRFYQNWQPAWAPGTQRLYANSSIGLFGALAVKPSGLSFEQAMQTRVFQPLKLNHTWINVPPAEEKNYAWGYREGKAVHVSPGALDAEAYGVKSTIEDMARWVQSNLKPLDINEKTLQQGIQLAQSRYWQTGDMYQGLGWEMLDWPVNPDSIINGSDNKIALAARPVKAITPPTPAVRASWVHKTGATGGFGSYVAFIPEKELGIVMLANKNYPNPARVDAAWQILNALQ
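20 mM phosphate pH 7.0 + 0.01% (detergent screen) or 0.0001% Triton X-100; 5.3 nM AmpC reagent; cpd preinc 15 min RT; nitrocefin (800 uM stock) to start; A480 q20 s × 4 min; Activity was normalised to no-enzyme and no-compound control wells.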
RE007 growth inh – less growth of the S. pombe RE007 Vpr strain. actives 0.21% (n = 360,000). Potency, µM (top dose mostly 92.2 µM), inactives show top-dose activity change, negative = less growth, hits mostly inhibitors. S. pombe RE007 Vpr strain, BacTiter-Glo ATP luminescence, 24 h. AID 651644; active means well fitted falling curve with a large enough effect; inconclusive means small, poorly fitted or top-dose-only effect; inactive means no such curve, though single readings can be large or run the other way; further: nearly all actives have a fitted effect of over 50% in size
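Fission yeast strain RE007, carrying one chromosomally integrated HIV-1 vpr copy, was seeded at OD 0.01 in PMG+AL medium with 23 nL pinned compound. After 24 h at 30 °C and 99% humidity, viability was read by BacTiter-Glo luminescence.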
AmpC inh detg – inhibitors of E. coli AmpC beta-lactamase with detergent | P00811 | AmpC hydrolysis of nitrocefin, absorbance 480 nm, 0.01% Triton | Potency, µM (titrated, usually from 114 µM), without a hit: at the top dose activity change, negative = inhibition, hits mostly inhibitors | actives 0.041% (n = 370,000) | AID 485294;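 further: 0% = no-compound wells and -100% = no-enzyme wells; nearly all actives have a fitted effect of over 25% in size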
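AmpC (5.3 nM in the dispensed reagent) in 20 mM phosphate pH 7.0 with 0.01% (detergent screen) or 0.0001% Triton X-100 was preincubated with compounds for 15 min at room temperature. Nitrocefin was then added from an 800 uM solution, and hydrolysis was followed at 480 nm.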
AMA1-RON2 inh – AMA1-RON2 (P. falciparum) interaction inhibition. actives 0.2% (n = 360,000). AlphaScreen AMA1-biotinylated RON2 peptide binding. Potency, µM (doses to about 58.2 µM), without a hit: at the highest dose activity change, negative = inhibition, hits mostly inhibitors;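 further: 0% = vehicle wells and -100% = peptide control; nearly all actives have a fitted effect of over 45% in size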
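AMA1 (3D7) with his tag at 25 nM final met compounds first, then biotinylated RON2 peptide at 25 nM; detection used donor plus acceptor beads, 10 µg/mL apiece, read by AlphaScreen after 30 min at room temperature.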
The depositor's hits bear a star; u = inconclusive; x = not tested or not shown; [ ] = remark or other dose. Compounds with a hit are over-represented: about 3.2% of the library has one in this group of screens. Unless noted, the call rests on the fitted dose curve; in most records, active means well fitted curve in the direction sought with a large enough effect; inconclusive means small, poorly fitted or top-dose-only effect, or another doubt; inactive means no such curve, though single readings can be large; an effect the other way counts as inactive or inconclusive. Unless noted, on the % scale 0 is the no-effect control and ±100 the full control effect; potency means the concentration at half of the fitted maximal effect.

SMILES | Sm TGR inh | AmpC inh no detg | RE007 growth inh | AmpC inh detg | AMA1-RON2 inh
COc1cccc(NC(=O)NCc2ccc3c(c2)CCN3C(=O)c2ccccc2)c1 | 3% | x | x | 16% | x
CN1C(=O)NC(c2ccccc2)C2=C1CN(Cc1ccco1)C2=O (stereo not given) | 35µM* | -2% | 5% | -15% | -1%
CCOc1ccc(-c2cn3c(n2)sc2cc(C(=O)NCCCN(CC)CC)ccc23)cc1 | 0% | x | x | 3% | x
Cc1cccc(C(C)C)c1NC(=O)c1ccc2c(c1)CCN2S(C)(=O)=O | 0% | x | x | 16% | x
O=C(NC(=S)Nc1cccc2ncccc12)c1ccco1 | 14µM* | -14% | -4% | 5% | -12%
O=c1ccc(-c2ccc(S(=O)(=O)Nc3cccc(Br)c3)o2)n[nH]1 | 50µM* | -14% | -8% | 2% | 13%
O=C(NC(=S)Nc1c(Cl)ccc2nsnc12)c1ccco1 | 25µM* | -26% | -7% | -6% | -9%
COc1ccc(CCN2C(=O)CC(Nc3ccc(N4CCOCC4)cc3)C2=O)cc1OC (stereo not given) | 20µM* | x | 4% | 6% | -10%
O=C(Oc1c(Cl)cc(Cl)c2cccnc12)c1cccc([N+](=O)[O-])c1 | u | -17% | 8.9µM* | 4% | 6%[2.32 µM]
Cc1cc2c(cc(C(=O)OCC(=O)NCc3ccco3)n2C)s1 | -15% | -32% | 4% | 2% | -11%
Cc1ccccc1OCCNC(=S)Nc1ccccc1 | -14% | -30% | -17% | -5% | 26%
CC1CCCN(C(=O)C(C)Nc2cc(Cl)ccc2N2CCOCC2)C1 (stereo not given) | 40µM* | 167% | -10% | -1% | -20%
Cc1ccc(C)c2[nH]c(=O)c(CCNC(=O)c3ccc(S(=O)(=O)N(C)C)cc3)cc12 | 6% | 2.8µM* | -11% | -15% | -6%
O=C(NCc1ccccc1Cl)c1ccc2oc(=O)n(Cc3ccccc3)c2c1 | 4% | x | x | 4% | x
CC(=O)c1c(C)[nH]c(C2=NNC(=NCc3ccccc3)SC2)c1C | 11µM* | -36% | 8% | -8% | 0%
CCS(=O)(=O)c1ncc(N(Cc2ccco2)Cc2sccc2C)c(C(=O)Nc2ccc(C)cc2C)n1 | 2% | x | x | 18% | x
CC(C)(C)N=C1C([N+](=O)[O-])=CC=C2C1=NC1(CCCCC1)N2O | u | -21% | 23% | 6% | u
CC(=O)c1cc(C(=O)Nc2cccc(C)c2)c2ccccn12 | 10% | x | x | -3% | x
CN(C)c1ccc(CC(=O)c2nc3ccccc3s2)cc1 | 40µM* | -21% | -12% | -11% | -11%
CC(=O)N1CCc2c(sc(NC(=O)CSc3ccccc3)c2-c2nc3ccccc3s2)C1 | -10% | x | x | 1% | x
CC(C)N(Cc1cc2ccccc2[nH]c1=O)C(=O)c1ccco1 | 28µM* | 8% | -12% | 2% | 4%
CC(C)CC1(C(=O)NCCc2c[nH]c3ccccc23)C=CCN1C(=O)c1ccccc1 (stereo not given) | 40µM* | -8% | 8% | u | -10%
COc1ccc(-c2cc(C(F)(F)F)nc(SCC(=O)N3CCC(C)CC3)n2)cc1 | 5% | x | x | 23% | x
Cc1noc(C(=O)NCc2ccccc2)c1Cl | 5% | -15% | 2% | -13% | -2%
COc1ccc(NC2CC(=O)N(c3ccc(C(=O)O)cc3)C2=O)cc1 (stereo not given) | -33% | -14% | 46% | -10% | 19%
SMILES | Sm TGR inh | AmpC inh no detg | RE007 growth inh | AmpC inh detg | AMA1-RON2 inh
COc1ccc(/C=C2\C(=O)ON=C2c2ccccc2)cc1 | u | -27% | u | -17% | -18%
Cc1cc(C)n2nc3ccccc3c2n1 | 2% | -16% | 2% | -1% | 8%
O=C1CCC(=O)N1c1ccccc1-c1ccccc1 | -25% | -5% | 4% | u | 5%
COc1cccc(N2CCN(C(=O)c3ccc4c(=O)n(CCc5ccccc5)c(=O)[nH]c4c3)CC2)c1 | -19% | x | x | 6% | x
c1ccc(-c2ccc(-c3nc(-c4ccccn4)no3)cc2)cc1 | -1% | 63% | 40µM* | -1% | 60%
CCN(CC)c1ccc(NC(=O)c2sc3ccccc3c2Cl)cc1 | -2% | x | x | 16% | x
NS(=O)(=O)c1ccc(N/N=C/c2ccc(O)c(O)c2O)c([N+](=O)[O-])c1 | u | 7.1µM* | -18% | -13% | u
Cc1ccc2c(c1)NC(=O)C(CC(=O)NCCCN1CCCC1=O)O2 (stereo not given) | -21% | -17% | 10% | 0% | -2%
O=C(Nc1cccc(-n2cnnn2)c1)c1ccoc1COc1ccc(Cl)cc1 | -4% | 7.1µM* | 4% | -10% | -8%
CCOc1ccc(NC(=O)c2c(NCc3cccs3)sc3c2CCC(C)C3)cc1 (stereo not given) | -10% | x | x | -10% | x
Cc1cccc(C)c1NC(=O)C(NS(=O)(=O)c1ccc2c(c1)CCC(=O)N2)c1ccccc1 (stereo not given) | u | x | x | 6% | x
CC(=O)c1ccc(N2CCN(C(=O)CCC(=O)c3cccs3)CC2)cc1 | 3% | -24% | -4% | 1% | 6%
O=C(CCNNC(=O)c1ccncc1)NCc1ccccc1 | 40µM* | -13% | 2%[18.4 µM] | 2% | 47%
CCc1noc(-c2ccc(N(C)Cc3ccc(OC)cc3)c([N+](=O)[O-])c2)n1 | 1% | x | x | -3% | x
NC(Cc1c[nH]c2ccc(OCc3ccccc3)cc12)C(=O)O (stereo not given) | 11µM* | -38% | -13% | 3% | 29%
Cc1cccc(S(=O)(=O)Nc2cccc(-c3ccc(N4CCCCC4)nn3)c2)c1 | 1% | x | x | 2% | x
CC1=CN2C(=N)/C(=C/c3ccc([N+](=O)[O-])o3)C(=O)N=C2S1 | 3.5µM* | -37% | 32µM* | 0% | 0%
O=C(NC(=S)Nc1cccc(Cl)c1N1CCCCC1)c1ccco1 | 10% | -26% | 21% | 7% | 23%
O=C1c2ccccc2C(=O)C1Cc1cccc2ccccc12 | 56µM* | -39% | -22% | 1% | 18%
O=c1ccc(-c2ccc(S(=O)(=O)Nc3ccccc3Cl)o2)n[nH]1 | 40µM* | -13% | 0% | 3% | 1%
COc1ccc(NC(=O)c2ccc(-c3ccc([N+](=O)[O-])cc3)o2)cc1 | u | -38% | 4% | 6% | -2%
Oc1ccc(N=Nc2ccccc2)o1 | 3.2µM* | -14% | u | -5% | -1%
Nc1ccc2c(c1)OC1(CCCCC1)O2 | 14µM* | -40% | -4% | 2% | u
O=c1[nH]c(=O)n(CCC2=CCCCC2)c(O)c1/C=N/Nc1cccc2ccccc12 | 20µM* | 28µM* | 2% | 4% | 21%
